This is an account of results in PubChem BioAssay (NCATS).

Molecules are shown by their SMILES. Inconclusive results are not listed. Values without a mark were called inactive. Active and inactive are the calls of the source. Calls follow the shape of the dose curve; as a rule, active = well fitted inhibition curve with a large enough effect; inconclusive = small, poorly fitted or top-dose-only effect; inactive = flat fitted curve, though single readings scatter.
% is scaled to controls: 0 for no effect and ±100 for the full control effect.

The test system of this assay is astro (control astrocytes). The assay is described as follows: Drug repurposing screens with cells derived from glioblastoma tumor samples (AID 1345199). Also: nearly all actives have a fitted effect of over 40% in size. The note with it: viability, ATP luminescence, 48 h; series mostly up to 45.9 µM; activity, negative = cell killing: at the top concentration. The essentials: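 Four patient lines of CD133+ GBM neurospheres were screened at several concentrations; hits were retested in those lines plus three slower-growing GBM lines, using 48-hour treatment and ATP-based viability.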
Consider `COP(=S)(OC)Oc1ccc(S(=O)(=O)N(C)C)cc1`, for which the “activity, negative = cell killing” value was -28.8%. Still for that read-out and setting: the same measure for `C[C@]12CCC(=O)C=C1CC[C@@H]1[C@@H]2CC[C@@]2(C)[C@H]1CC[C@]2(C)O`: -27.9%.

With `C[C@]1(O)CC[C@H]2[C@@H]3CCC4=CC(=O)CC[C@]4(C)[C@@]3(F)[C@@H](O)C[C@@]21C`, the “activity, negative = cell killing” value was -4.95%. As to `CNCC(=O)c1ccc(O)c(O)c1`, the “activity, negative = cell killing” value is -21.1%. Still for that read-out and setting: the same measure for `CN1C(=O)C(O)N=C(c2ccccc2)c2cc(Cl)ccc21` (centres undefined): -18%. In the case of `CN1C(=O)NC(=O)C(C)(C2=CCCCC2)C1=O` (centres undefined), the Potency result is “inactive”. With `CCc1cc2c(s1)-n1c(C)nnc1CN=C2c1ccccc1Cl`, the “activity, negative = cell killing” value was -25.3%. For the compound `CC(C)=CC1C(C(=O)OCN2C(=O)C3=C(CCCC3)C2=O)C1(C)C` (centres undefined), the “activity, negative = cell killing” value is -3.76%.

Consider `CN1C(=O)CCS(=O)(=O)C1c1ccc(Cl)cc1` (centres undefined), for which the Potency result was “inactive”. On to `CC(C)(C)NCC(O)c1ccccc1Cl` (centres undefined), for which the “activity, negative = cell killing” value is -20.8%. Still for that read-out and setting: the same measure for `COc1ccc2c(c1)C13CCCC[C@@H]1C(C2)N(C)CC3` (some centres undefined): -22.7%. `O=C1Nc2ccc(Cl)cc2C(c2ccccc2)=NC1O` (centres undefined): the Potency entry was “inactive”. As to `CCC1(c2ccc(N)cc2)CCC(=O)NC1=O` (centres undefined), the “activity, negative = cell killing” value was -14.7%. As to `CC(C)N(CCC(C(N)=O)(c1ccccc1)c1ccccn1)C(C)C` (centres undefined), the “activity, negative = cell killing” value was -13.3%. Same read-out and setting: the same measure for `CCCCC/C=C\C/C=C\C/C=C\C/C=C\CCCC(=O)NCC(=O)O`: 0.313% [at 4.17 µM]; for `CCCCCN(C)CCC(O)(P(=O)(O)O)P(=O)(O)O`: 7.56%; for `CN(C)CCc1c[nH]c2cccc(OP(=O)(O)O)c12`: -0.323% [at 91.6 µM]. With `C#C[C@]1(O)CC[C@H]2[C@@H]3CCC4=CC(=O)CC[C@]4(C)[C@H]3CC[C@@]21C`, the “activity, negative = cell killing” value is -3.18%.

For the compound `COC(=O)C(Cl)C(=O)OC`, the “activity, negative = cell killing” value is -11.7%.
